Test results from PubChem BioAssay (Tox21).
Several values for one entry are separate records, joined by “and”; a condition that tells them apart may be missing. Identical values can stand only once. Results filed as inconclusive are left out. The source holds several records for some structures; these can differ, active in one and inactive in another. Activity calls are given as the source filed them. Calls follow the shape of the dose curve; as a rule, active = well fitted curve in the direction sought with a large enough effect in the repeat runs; inconclusive = weak or mixed curves; inactive = no such curve, though single readings can be large; an effect the other way counts as inactive or inconclusive.

Key:
[1] = target: Cytochrome P450 2D6 (Homo sapiens) (UniProt P10635); experiment: Cytochrome P450 Family 2 Subfamily D Member 6 (CYP2D6) small molecule antagonists: luciferase reporter qHTS assay (AID 1671196); also: nearly all actives have a fitted effect of over 50% in size; also: potency is read from the fitted curve at half-maximal effect; as to activity change, negative = inhibition: series mostly up to about 120 µM
Cytochrome P450 2D6 (Homo sapiens), sequence (P10635 whole entry, looked up): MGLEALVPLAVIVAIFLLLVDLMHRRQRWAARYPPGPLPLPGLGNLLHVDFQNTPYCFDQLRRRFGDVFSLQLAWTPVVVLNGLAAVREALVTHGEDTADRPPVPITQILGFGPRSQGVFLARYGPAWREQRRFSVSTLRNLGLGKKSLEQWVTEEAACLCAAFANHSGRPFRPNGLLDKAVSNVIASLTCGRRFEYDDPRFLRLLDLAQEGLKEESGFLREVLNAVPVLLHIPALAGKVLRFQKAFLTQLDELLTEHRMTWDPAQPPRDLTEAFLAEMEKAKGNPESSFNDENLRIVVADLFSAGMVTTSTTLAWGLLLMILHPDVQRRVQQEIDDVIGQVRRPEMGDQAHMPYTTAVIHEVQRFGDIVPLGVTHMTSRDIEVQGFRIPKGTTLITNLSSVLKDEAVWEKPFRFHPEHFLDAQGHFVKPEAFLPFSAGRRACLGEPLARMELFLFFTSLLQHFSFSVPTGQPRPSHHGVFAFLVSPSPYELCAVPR
In short: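 Cell-free P450-Glo system: CYP2D6 with proluciferin substrate was pre-incubated with compound for 10 min, then reacted with NADPH regeneration for 1 h at room temperature. Luciferin product was detected after 20 min, and data were reported as relative luminescence units.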

[2] = target: Cytochrome P450 2C19 (Homo sapiens) (UniProt P33261); experiment: Cytochrome P450 Family 2 Subfamily C Member 19 (CYP2C19) small molecule antagonists: luciferase reporter qHTS assay (AID 1671197); also: nearly all actives have a fitted effect of over 65% in size; also: potency is read from the fitted curve at half-maximal effect; as to activity change, negative = inhibition: series mostly up to about 120 µM
Cytochrome P450 2C19 (Homo sapiens), sequence (P33261 whole entry, looked up): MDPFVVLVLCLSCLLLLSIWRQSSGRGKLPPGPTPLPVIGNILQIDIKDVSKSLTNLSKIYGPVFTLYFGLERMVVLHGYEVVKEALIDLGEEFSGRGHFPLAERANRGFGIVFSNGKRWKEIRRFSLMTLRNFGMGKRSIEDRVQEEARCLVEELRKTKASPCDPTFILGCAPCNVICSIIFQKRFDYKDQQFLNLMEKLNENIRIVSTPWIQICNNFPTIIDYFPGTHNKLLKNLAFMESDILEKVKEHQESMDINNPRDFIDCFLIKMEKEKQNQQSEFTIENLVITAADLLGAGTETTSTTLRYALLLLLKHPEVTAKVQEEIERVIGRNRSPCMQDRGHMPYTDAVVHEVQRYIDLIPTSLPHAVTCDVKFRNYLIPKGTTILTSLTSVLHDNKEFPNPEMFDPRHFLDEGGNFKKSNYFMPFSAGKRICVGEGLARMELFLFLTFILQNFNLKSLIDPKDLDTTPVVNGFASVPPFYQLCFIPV
In short: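 Quantitative high-throughput screen of the Tox21 library using CYP2C19 with proluciferin substrate. Reaction: NADPH regeneration, 37C, 1 h, after 10 min compound preincubation at room temperature. Readout: luminescence.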

[3] = target: Cytochrome P450 2C9 (Homo sapiens) (UniProt P11712); experiment: Cytochrome P450 Family 2 Subfamily C Member 9 (CYP2C9) small molecule antagonists: luciferase reporter qHTS assay (AID 1671198); also: nearly all actives have a fitted effect of over 50% in size; also: potency is read from the fitted curve at half-maximal effect; as to activity change, negative = inhibition: series mostly up to about 120 µM
Cytochrome P450 2C9 (Homo sapiens), sequence (P11712 whole entry, looked up): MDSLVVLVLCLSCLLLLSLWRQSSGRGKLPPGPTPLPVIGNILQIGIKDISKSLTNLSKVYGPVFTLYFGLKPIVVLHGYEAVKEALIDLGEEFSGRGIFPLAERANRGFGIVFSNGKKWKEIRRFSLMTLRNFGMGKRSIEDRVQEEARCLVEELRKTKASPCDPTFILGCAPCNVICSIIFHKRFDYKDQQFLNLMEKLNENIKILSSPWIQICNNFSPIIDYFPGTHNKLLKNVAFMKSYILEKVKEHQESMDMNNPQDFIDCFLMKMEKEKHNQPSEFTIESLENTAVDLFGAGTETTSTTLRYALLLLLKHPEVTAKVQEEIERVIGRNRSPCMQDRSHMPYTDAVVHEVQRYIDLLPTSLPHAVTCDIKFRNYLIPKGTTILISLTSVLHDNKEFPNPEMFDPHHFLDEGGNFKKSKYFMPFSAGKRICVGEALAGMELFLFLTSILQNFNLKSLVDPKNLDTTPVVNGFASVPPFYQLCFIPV
In short: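 P450-Glo proluciferin substrate with CYP2C9 enzyme; 10 min RT preincubation, then NADPH regeneration 1 h at 37C; luciferin detection reagent 20 min RT, luminescence in relative luminescence units.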

[4] = target: Cytochrome P450 1A2 (Homo sapiens) (UniProt P05177); experiment: Cytochrome P450 Family 1 Subfamily A Member 2 (CYP1A2) small molecule antagonists: luciferase reporter qHTS assay (AID 1671199); also: nearly all actives have a fitted effect of over 50% in size; also: potency is read from the fitted curve at half-maximal effect; as to activity change, negative = inhibition: series mostly up to about 120 µM
Cytochrome P450 1A2 (Homo sapiens), sequence (P05177 whole entry, looked up): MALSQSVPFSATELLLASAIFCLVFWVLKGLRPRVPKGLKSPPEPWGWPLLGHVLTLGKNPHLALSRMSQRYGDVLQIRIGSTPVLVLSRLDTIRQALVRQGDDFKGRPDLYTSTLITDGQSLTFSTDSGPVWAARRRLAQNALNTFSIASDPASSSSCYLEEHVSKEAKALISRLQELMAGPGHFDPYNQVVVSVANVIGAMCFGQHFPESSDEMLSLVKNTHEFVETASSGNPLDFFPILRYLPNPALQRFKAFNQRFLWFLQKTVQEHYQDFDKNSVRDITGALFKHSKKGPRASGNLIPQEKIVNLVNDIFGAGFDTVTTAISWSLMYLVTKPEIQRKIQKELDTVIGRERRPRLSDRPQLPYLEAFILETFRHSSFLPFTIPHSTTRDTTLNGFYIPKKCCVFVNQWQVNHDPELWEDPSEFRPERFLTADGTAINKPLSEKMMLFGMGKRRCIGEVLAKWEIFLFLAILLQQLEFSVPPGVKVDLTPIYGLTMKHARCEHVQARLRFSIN
In short: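 P450-Glo CYP1A2 enzyme–proluciferin substrate mix with compound 10 min at room temperature, then NADPH regeneration 1 h at room temperature. Luciferin detection reagent added, luminescence read after 20 min; furafylline positive control.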

[5] = target: Voltage-gated inwardly rectifying potassium channel KCNH2 (Homo sapiens) (UniProt Q12809); experiment: Human Ether-a-go-go-Related Gene (hERG) channel small molecule antagonists: fluorescence cell-based qHTS assay (AID 1671200);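 also: hERG-expressing U2OS cells given a thallium stimulus after FluxOR II dye loading; series mostly up to about 77 µM; nearly all actives have a fitted effect of over 50% in size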
Voltage-gated inwardly rectifying potassium channel KCNH2 (Homo sapiens), sequence (Q12809 whole entry, looked up): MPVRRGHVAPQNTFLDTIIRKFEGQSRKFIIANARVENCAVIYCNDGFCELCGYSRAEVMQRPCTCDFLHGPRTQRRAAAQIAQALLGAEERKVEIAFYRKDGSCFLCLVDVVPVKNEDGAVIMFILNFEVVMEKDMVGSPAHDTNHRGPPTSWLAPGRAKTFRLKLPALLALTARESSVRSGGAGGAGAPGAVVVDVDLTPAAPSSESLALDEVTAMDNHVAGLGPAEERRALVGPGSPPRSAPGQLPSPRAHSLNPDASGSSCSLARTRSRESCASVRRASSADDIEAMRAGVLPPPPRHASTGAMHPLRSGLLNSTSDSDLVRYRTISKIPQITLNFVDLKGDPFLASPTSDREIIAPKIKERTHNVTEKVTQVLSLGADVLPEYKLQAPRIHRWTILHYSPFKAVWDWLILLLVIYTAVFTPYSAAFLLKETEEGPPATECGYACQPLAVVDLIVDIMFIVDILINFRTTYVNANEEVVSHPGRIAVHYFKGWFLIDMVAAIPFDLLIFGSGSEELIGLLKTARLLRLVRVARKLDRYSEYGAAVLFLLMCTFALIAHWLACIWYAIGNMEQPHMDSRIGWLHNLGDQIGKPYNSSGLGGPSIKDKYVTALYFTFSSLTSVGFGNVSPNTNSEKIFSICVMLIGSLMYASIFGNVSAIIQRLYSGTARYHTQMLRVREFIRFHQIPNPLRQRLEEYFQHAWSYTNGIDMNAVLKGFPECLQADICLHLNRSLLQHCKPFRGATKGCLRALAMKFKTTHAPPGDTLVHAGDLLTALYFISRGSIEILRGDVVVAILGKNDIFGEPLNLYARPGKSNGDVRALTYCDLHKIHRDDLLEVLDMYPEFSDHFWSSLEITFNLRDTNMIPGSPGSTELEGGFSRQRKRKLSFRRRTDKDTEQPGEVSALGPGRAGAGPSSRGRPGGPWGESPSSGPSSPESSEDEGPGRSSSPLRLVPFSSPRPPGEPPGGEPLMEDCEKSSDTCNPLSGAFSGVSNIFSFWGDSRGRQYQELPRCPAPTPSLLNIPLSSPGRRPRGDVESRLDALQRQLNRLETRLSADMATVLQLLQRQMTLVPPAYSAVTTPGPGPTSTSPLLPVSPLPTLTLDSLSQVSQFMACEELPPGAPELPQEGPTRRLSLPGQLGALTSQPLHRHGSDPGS
In short: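 First, 1000 cells per well are seeded and cultured overnight at 37 C. Next, FluxOR II dye is loaded for 1 h at room temperature, protected from light. After 10 more minutes, stimulus is added and fluorescence is read.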

[6] = target: Cytochrome P450 3A4 (Homo sapiens) (UniProt P08684); experiment: Cytochrome P450 Family 3 Subfamily A Member 4 (CYP3A4) small molecule antagonists: luciferase reporter qHTS assay (AID 1671201); also: nearly all actives have a fitted effect of over 50% in size; also: potency is read from the fitted curve at half-maximal effect; as to activity change, negative = inhibition: series mostly up to about 120 µM
Cytochrome P450 3A4 (Homo sapiens), sequence (P08684 whole entry, looked up): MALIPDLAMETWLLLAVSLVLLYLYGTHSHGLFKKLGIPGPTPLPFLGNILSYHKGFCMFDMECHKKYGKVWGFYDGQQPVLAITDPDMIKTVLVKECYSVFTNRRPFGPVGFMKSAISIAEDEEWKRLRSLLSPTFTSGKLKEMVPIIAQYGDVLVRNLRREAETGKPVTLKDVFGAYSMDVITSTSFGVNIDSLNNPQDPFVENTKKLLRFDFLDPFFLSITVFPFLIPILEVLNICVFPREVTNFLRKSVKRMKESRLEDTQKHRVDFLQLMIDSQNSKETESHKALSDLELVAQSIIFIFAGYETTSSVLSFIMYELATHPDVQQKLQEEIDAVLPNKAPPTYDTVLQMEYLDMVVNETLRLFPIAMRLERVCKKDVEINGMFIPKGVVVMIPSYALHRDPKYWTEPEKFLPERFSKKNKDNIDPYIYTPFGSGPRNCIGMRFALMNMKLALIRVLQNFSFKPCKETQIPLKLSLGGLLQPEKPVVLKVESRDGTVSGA
In short: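 Enzyme and proluciferin substrate are mixed with test chemicals for 10 min, then NADPH regeneration system drives turnover for 1 h at room temperature. A detection reagent halts the reaction; luminescence after 20 min gives relative activity.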
% is scaled to controls: 0 for no effect and ±100 for the full control effect.

Cc1sccc1Br
inactive: Potency [1] | Potency [2] | Potency [3] | Potency [4] | Potency [5] | Potency [6]

COC(=O)CC(C)=O
inactive: Potency [1] | Potency [2] | Potency [3] | Potency [4] | Potency [5] | Potency [6]

NS(=O)(=O)c1ccc(C(=O)O)cc1
inactive: Potency [1] | Potency [2] | Potency [3] | Potency [4] | Potency [5] | Potency [6]

COCCCOCCCOC
inactive: Potency [1] | Potency [2] | Potency [3] | Potency [4] | Potency [5] | Potency [6]

CCC(C)C1CCCCC1=O (stereo not given)
inactive: Potency [1] | Potency [2] | Potency [3] | Potency [4] | Potency [5] | Potency [6]

Cc1[nH]c(=O)c(C#N)cc1-c1ccc2nccn2c1
inactive: Potency [1] | Potency [2] | Potency [3] | Potency [4] | Potency [5] | Potency [6]

CC(C)NC(=O)NC(C)C
inactive: Potency [1] | Potency [2] | Potency [3] | Potency [4] | Potency [5] | Potency [6]

CC(C)(C)c1ccc(O)c(O)c1
inactive: Potency [2] | Potency [5] | Potency [6]
active: Potency [1] 23.8 µM | Potency [3] 61.5 µM | Potency [4] 41.1 µM

CCC(C)S (stereo not given)
inactive: activity change, negative = inhibition [1] -10.7% [at 4.07 µM] | activity change, negative = inhibition [2] 8.24% [at 4.07 µM] | activity change, negative = inhibition [3] -9.04% [at 4.07 µM] | activity change, negative = inhibition [5] 1.71% [at 2.72 µM]

CCCCCCCCCCCCN(CCCCCCCCCCCC)CCCCCCCCCCCC
inactive: Potency [1] | Potency [2] | Potency [3] | Potency [5] | Potency [6]

CC(C)c1cc2c(cc1S(=O)(=O)O)[C@@]1(C)CCC[C@@](C)(C(=O)O)[C@@H]1CC2
inactive: Potency [1] | Potency [2] | Potency [3] | Potency [5] | Potency [6]

CCC=O
inactive: Potency [1] | Potency [2] | Potency [3] | Potency [5]

CC(C)=CCCC(C)CC(=O)O (stereo not given)
inactive: Potency [1] | Potency [5] | Potency [6]
active: Potency [2] 35.6 µM | Potency [3] 63.3 µM

CN1CCN(c2cc3c(cc2F)c(=O)c(C(=O)O)cn3-c2ccc(F)cc2)CC1
inactive: Potency [1] | Potency [2] | Potency [3] | Potency [4] | Potency [5] | Potency [6]

CC(=O)CC(C)(C)C1CCCCC1
inactive: Potency [1] | Potency [2] | Potency [3] | Potency [5] | Potency [6]

OCCOc1ccc(OCCO)cc1
inactive: Potency [1] | Potency [2] | Potency [3] | Potency [5] | Potency [6]

CCCCCCCCCCCCCC=O
active: Potency [1] 2.78 µM
inactive: activity change, negative = inhibition [2] -12.1% [at 10.5 µM] | activity change, negative = inhibition [3] -9.33% [at 10.5 µM] | activity change, negative = inhibition [5] -8.57% [at 6.97 µM] | activity change, negative = inhibition [6] -19.9% [at 10.5 µM]

CC/C=C\CC/C=C/C(OCC)OCC
inactive: Potency [1] | Potency [5]
active: Potency [2] 56.4 µM | Potency [3] 35.6 µM | Potency [6] 31.7 µM

O=[N+]([O-])c1ccc(F)cc1F
inactive: Potency [1] | Potency [2] | Potency [3] | Potency [5] | Potency [6]

CN1N=C(C(N)=O)CCC1=O
inactive: Potency [1] | Potency [2] | Potency [3] | Potency [5] | Potency [6]

COC(=O)CCSCCC(=O)OC
inactive: Potency [1] | Potency [2] | Potency [3] | Potency [5] | Potency [6]

CC(=O)CC(C)C
inactive: Potency [1] | Potency [2] | Potency [3] | Potency [5] | Potency [6]

CCCN(CCC)CCc1cccc2c1CC(=O)N2
inactive: Potency [2] | Potency [3] | Potency [4] | Potency [6]
active: Potency [1] 0.977 µM

C=CCCCCCCCCC=O
active: Potency [2] 79.6 µM | Potency [3] 31.7 µM
inactive: Potency [1] | Potency [5]

COC(=O)c1c(Cl)c(Cl)c(C(=O)OC)c(Cl)c1Cl
inactive: Potency [3] | Potency [6]
inactive and 31.7 µM (active): Potency [1]
active: Potency [2] 28.3 µM and 15.9 µM | Potency [4] 317 nM and 154 nM

CCO[Si](CCC1CCC2OC2C1)(OCC)OCC (stereo not given)
inactive: Potency [1] | Potency [2] | Potency [3] | Potency [5]
